Results with a measured potency or affinity are listed apart.
Key:
Klebsiella pneumoniae = settings: Concentration 32 ug.mL-1;; ASSAY_TEST Inhibition of Bacterial Growth; detection method Absorption (OD600); MEDIA CAMHB; plate type 384well; NBS; CORNING #3640; time 18 hr
Candida albicans = settings: Concentration 32 ug.mL-1; ASSAY_TEST Inhibition of Fungal Growth; detection method Absorption (OD530)
Cryptococcus neoformans = settings: Concentration 32 ug.mL-1; ASSAY_TEST Inhibition of Fungal Growth; detection method Resazurin; Absorption (OD600-OD570); plate type 384well; NBS; CORNING #3640

Row | SMILES | Inhibition (Klebsiella pneumoniae) [%] | Inhibition (Candida albicans) [%] | Inhibition (Cryptococcus neoformans) [%]
1 | CSc1cccc(NC(=O)Cn2nc3c(Sc4ccccc4)nccn3c2=O)c1 | 1.1 | 18.38 | -12.89
2 | Cc1cccc(NC(=O)Cn2nc3c(SCc4ccccc4)nccn3c2=O)c1C | 5.49 | 0.78 | -13.96
3 | Cc1ccc(-c2cc3c4nn(CC(=O)N5CCN(c6ccccc6F)CC5)c(=O)n4ccn3n2)cc1C | 10.7 | 3.33 | -14.81

Reference: ChEMBL document CHEMBL4513146, “CO-ADD screening of Karazin Kharkiv National University (Ukraine) compounds”
